Test [1] concerns Aerobactin synthetase IucA (Klebsiella pneumoniae hvKP1). As to the kind of experiment: IucA enzyme inhibition, primary screen, biochemical, Spectrum library (AID 1346200).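 Note: 100% = wells without compound and 0% = wells lacking enzyme.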 The conditions noted are these: malachite green pyrophosphate, A620, at 8 µM, stronger effect = lower value.
The test system of test [2] is Aerobactin synthetase IucA (Klebsiella pneumoniae, hypervirulent). As to the kind of experiment: biochemical IucA inhibition screen of LOPAC library by absorbance (AID 1346212).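 Note: 100% = no compound wells and 0% = no enzyme wells.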 The conditions noted are these: IucA enzyme assay, absorbance (OD) readout; stronger effect = lower value;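 tested at 8 µM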.
Test [3] is described as follows: blockers of polyQ-driven CASP3 activation – cell-based (AID 1583). The conditions noted are these: polyglutamine-induced caspase-3 activation, cell assay; stronger effect = higher value;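 tested at 10 µM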.
For test [4], the target named is Huntingtin (Homo sapiens) (UniProt P42858). As to the kind of experiment: mutant huntingtin aggregation blockers – QA1, dose response (AID 1584). The following applies: in vitro mutant huntingtin aggregation assay; confirmation test; at 10 µM; stronger effect = lower value.
Test [5] is described as follows: yeast 75Q aggregation reduction – 75Q-TubU reporter (AID 1593). The conditions noted are these: Yeast 75Q polyglutamine aggregation reporter.
Test [6] in a line: restoration of touch response, mutant HTT neurons – whole organism, C. elegans mechanosensory neurons, N-terminal huntingtin (AID 1599). The following applies: C. elegans polyQ-huntingtin mechanosensory neurons, stronger effect = higher value.
The nature of test [7]: blockers of cytochrome c efflux from mitochondria – biochemical, purified mitochondria (AID 1603).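 Note: mouse liver mitochondria challenged with calcium chloride; signal normalized to the plate average as 100%.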 The following applies: stronger effect = lower value.
The nature of test [8]: polyglutamine aggregate formation blockers (AID 1604). The conditions noted are these: polyglutamine-induced protein aggregation inhibition assay; stronger effect = higher value; tested at 2.5 µM.
Test [9] is described as follows: glutamate transport activators, MN-1 cells, MN-1 cell line (AID 1612).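 Note: tested at 1 µM final; 0% = mean of DMSO vehicle wells on each plate; positive means more glutamate uptake than control and negative means less.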 The conditions noted are these: MN-1 motor neuron cells, stronger effect = higher value.
The nature of test [10]: 75Q-TubH aggregate inhibition, S. cerevisiae, yeast (AID 1616). The following applies: S. cerevisiae 75Q-TubH polyglutamine aggregation suppression; stronger effect = higher value.
Test [11] is described as follows: GFP-Q80 aggregate reduction, neuronal-like cells, cell-based, NGF-treated PC12, GFPQ80 (AID 1614).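 Note: lower means fewer inclusions and 0 means no inclusions at all.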 The conditions noted are these: PC12 NGF-treated GFP-polyQ80 inclusion reduction.
Test [12] in a line: P. berghei load reduction in hepatocytes – cell-based, HepG2, luciferase luminescence, HepG2 viability, primary screen (AID 624349; in the data active = parasite load remaining mostly below about 12%, no sharp cut-off; inactive = mostly above about 10%;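 note: 100% = mean of DMSO negative control wells on the same plate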). The following applies: P. berghei liver stage in HepG2, luciferase luminescence, concentration not given here; parasite load remaining: stronger effect = lower value; viability: measured here: HepG2 viability without parasites.
Test [13] has as its target Mitogen-activated protein kinase 7 (Homo sapiens) (UniProt Q13164). As to the kind of experiment: Gal4-ERK5 driven luciferase induction – cell-based, HTS, primary screen (AID 1508626;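 active = luciferase signal above three times the same-plate solvent-only control wells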;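 note: luciferase driven by Gal4-ERK5 fusion binding five Gal4 sites before minimal TATA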). The following applies: HeLa Gal4-ERK5 transactivation, 18 h, at 5 µM, stronger effect = higher value.
Test [14] in a line: viability loss with induced miR-34 in A549 – imaging, A549 dox-inducible miR-34, nuclei and caspase counts, primary screen (AID 1347080;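 active = compounds whose cell count with miR-34 switched on is under 0.7 times the count with it off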). The conditions noted are these: A549 miR-34 inducible, Hoechst nuclei count, 48 h.
The nature of test [15]: blockers of cellular phospholipid synthesis – cell-based, LOPAC library, screen 4, primary screen (AID 1347384). The following applies: animal cells, phospholipid biosynthesis inhibition screen; at 10 µM.
The nature of test [16]: MELAS cybrid and Rieske KO viability enhancers – cell-based, MELAS cybrids, Rieske KO mouse fibroblasts, CellTiter-Glo, primary screen (AID 1508586;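 active = mean z-score across replicates of 1.96 or higher in either the MELAS or the Rieske mutant cell line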;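 note: z relative to plate mean and SD of compound and empty wells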). The following applies: low glucose.
Test [17] addresses ATP-dependent translocase ABCB1 (Homo sapiens) (UniProt P08183). The experiment in a line: P-glycoprotein substrate transport blockade – cell-based (AID 377; in the data active = fluorescence slope change above about 50%). The following applies: MDR1-expressing cells, fluorescent substrate accumulation slope; stronger effect = higher value; concentration not given here.

Where “and” joins values, the source holds several entries; their conditions need not be identical. Equal values may be shown once. Results filed as inconclusive are left out. For some assays here: Potency and affinity values are given separately. The source holds several records for some structures; these can differ, active in one and inactive in another. Calls of active or inactive are those of the source. Unless noted, the rule behind the calls is not given here.

Mitogen-activated protein kinase 7 (Homo sapiens), sequence (Q13164 whole entry, looked up, the tested form may be a part): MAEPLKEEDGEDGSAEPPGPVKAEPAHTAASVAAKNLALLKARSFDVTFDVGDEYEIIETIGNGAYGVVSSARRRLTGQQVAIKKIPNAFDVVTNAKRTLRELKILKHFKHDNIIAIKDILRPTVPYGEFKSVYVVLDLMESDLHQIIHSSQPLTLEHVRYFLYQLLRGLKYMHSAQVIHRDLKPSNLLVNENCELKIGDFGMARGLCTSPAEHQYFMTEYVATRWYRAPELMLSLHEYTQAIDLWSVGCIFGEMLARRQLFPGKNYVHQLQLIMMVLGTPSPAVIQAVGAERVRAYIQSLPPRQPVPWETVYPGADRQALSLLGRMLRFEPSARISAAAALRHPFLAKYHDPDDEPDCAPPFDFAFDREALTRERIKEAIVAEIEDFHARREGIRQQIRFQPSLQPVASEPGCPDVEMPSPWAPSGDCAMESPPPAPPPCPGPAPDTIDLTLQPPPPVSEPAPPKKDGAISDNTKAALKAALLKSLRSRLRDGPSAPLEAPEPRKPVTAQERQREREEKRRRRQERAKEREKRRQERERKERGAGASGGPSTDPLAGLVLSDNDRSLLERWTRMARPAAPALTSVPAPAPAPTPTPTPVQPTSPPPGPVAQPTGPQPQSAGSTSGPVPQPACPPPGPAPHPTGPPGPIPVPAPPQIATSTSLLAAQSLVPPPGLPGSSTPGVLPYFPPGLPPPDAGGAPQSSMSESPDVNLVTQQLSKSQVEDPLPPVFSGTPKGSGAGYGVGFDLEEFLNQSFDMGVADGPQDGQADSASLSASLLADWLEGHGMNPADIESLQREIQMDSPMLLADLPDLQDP
ATP-dependent translocase ABCB1 (Homo sapiens), sequence (P08183 whole entry, looked up): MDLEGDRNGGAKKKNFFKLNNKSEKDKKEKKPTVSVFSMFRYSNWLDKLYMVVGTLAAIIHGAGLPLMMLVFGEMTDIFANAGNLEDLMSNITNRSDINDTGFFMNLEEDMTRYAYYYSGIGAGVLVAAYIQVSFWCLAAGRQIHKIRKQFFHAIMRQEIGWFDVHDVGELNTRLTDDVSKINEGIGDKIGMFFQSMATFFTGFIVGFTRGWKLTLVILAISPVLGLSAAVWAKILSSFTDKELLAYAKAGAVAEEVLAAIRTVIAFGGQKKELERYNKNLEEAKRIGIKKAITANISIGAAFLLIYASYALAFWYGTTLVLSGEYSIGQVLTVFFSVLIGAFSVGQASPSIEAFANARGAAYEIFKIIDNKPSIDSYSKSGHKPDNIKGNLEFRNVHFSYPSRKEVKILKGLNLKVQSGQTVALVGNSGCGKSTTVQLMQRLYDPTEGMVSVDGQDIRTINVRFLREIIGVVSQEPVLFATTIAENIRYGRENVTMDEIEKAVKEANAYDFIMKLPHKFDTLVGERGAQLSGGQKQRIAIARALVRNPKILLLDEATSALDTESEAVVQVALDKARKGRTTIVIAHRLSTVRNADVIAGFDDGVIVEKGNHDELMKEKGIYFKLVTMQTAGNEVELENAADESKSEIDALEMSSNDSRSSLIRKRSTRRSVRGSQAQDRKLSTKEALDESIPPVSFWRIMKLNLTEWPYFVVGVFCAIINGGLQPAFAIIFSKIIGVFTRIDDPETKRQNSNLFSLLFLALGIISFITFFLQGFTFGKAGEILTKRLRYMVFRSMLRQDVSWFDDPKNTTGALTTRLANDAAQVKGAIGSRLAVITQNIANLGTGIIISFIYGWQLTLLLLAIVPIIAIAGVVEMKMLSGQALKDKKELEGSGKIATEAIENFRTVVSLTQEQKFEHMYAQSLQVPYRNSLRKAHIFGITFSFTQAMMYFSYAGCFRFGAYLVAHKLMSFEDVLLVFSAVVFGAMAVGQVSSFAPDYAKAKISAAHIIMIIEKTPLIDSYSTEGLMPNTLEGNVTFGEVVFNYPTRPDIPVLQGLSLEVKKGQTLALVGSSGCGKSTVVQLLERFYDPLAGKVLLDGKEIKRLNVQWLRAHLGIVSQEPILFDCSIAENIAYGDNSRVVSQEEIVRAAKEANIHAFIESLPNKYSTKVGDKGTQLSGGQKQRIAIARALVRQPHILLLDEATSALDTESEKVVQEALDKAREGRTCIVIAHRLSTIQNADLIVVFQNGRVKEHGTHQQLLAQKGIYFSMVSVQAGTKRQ

As to `O=C1NCC2(CCN(CCc3ccccc3)CC2)O1`, in test [1], the activity remaining was 111% (inactive). Moreover, the remaining activity (in general, the signal under treatment as a percentage of the control signal) in test [2] was 97.8% (inactive).

Take `C[n+]1cc2c3c(ccc2c2ccc4cc5c(cc4c21)OCO5)OCO3`: the inhibition (usually the drop in the measured response relative to a control, in per cent) in test [3] was 89.4%. In addition, the aggregation ratio in test [4] was determined as 0.44. Besides, the score in [5] worked out at 0.8. Further, the rescue above control in [6] is -18. The cytochrome c release ratio in [7] was 1.22. Besides, the inhibition of aggregation in [8] is -2.89%. Besides, the glutamate uptake change in [9] is -11.9%. Further, the aggregation suppression score in [10] was determined as 0.576.

As for `COc1cc([C@@H]2c3cc4c(cc3[C@H](O)[C@H]3COC(=O)[C@H]23)OCO4)cc(OC)c1OC`, in test [3], the inhibition is -31.7%. The molecule also showed a score in test [5] of 0.81. This molecule also gave a rescue above control in test [6] of -13.8. Further, the cytochrome c release ratio in test [7] worked out at 1.06. For the same molecule, in test [8], the inhibition of aggregation was determined as 58.9%. In [9], the glutamate uptake change amounted to 21.3%. Besides, the inclusion score in [11] came out at 2. Also, the aggregation suppression score in test [10] amounted to 0.784.

On to `CC[C@@]1(C2O[C@@H](C3O[C@@](O)(CC)[C@H](C)C[C@@H]3C)C[C@@H]2C)CC[C@H]([C@]2(C)CCC3(C[C@H](O)[C@@H](C)[C@@H]([C@H](C)[C@@H](OC)[C@H](C)C(=O)O)O3)O2)O1` (some centres undefined), for which, in test [12], the parasite load remaining was 17.9% (inactive) and the viability (usually a read-out of living cells in per cent, often relative to untreated cells) amounted to 72.8%. Further, the luciferase signal in test [13] is 32 AU (inactive).

Regarding `N[C@@H](CC(=O)N1CCn2c(nnc2C(F)(F)F)C1)Cc1cc(F)c(F)cc1F`, in test [14] (stronger effect = lower value, cell number ratio, induced over uninduced), the fold change was 0.907 (inactive).

For `CN1CCN(CCCN2c3ccccc3Sc3ccc(Cl)cc32)CC1`, in test [15], the molecule was classed as inactive.

On to `CCn1cc(C(=O)O)c(=O)c2ccc(C)nc21`, for which the z-score in [16] (MELAS cybrid survival, CellTiter-Glo 48 h, stronger effect = higher value) was -0.303 (inactive) and 0.479 (inactive); in test [16] (Rieske KO mouse fibroblast survival, CellTiter-Glo 72 h), 0.386 and -0.565.

As to `COc1ccc2c(c1OC)C(=O)O[C@H]2[C@H]1c2cc3c(cc2CCN1C)OCO3`, the inhibition in [3] was -1.71%. The molecule also yielded a score in test [5] of 1.46. In [6], this molecule had a rescue above control of -6.7. Moreover, the cytochrome c release ratio in test [7] was 1.06. Further, the inhibition of aggregation in [8] was 71.9%. The glutamate uptake change in test [9] amounted to 13.5%. Moreover, the inclusion score in test [11] is 2. The aggregation suppression score in [10] is 1.24. Moreover, in test [12], the parasite load remaining is 124% (inactive) and the viability was 70.9%. Moreover, the activity remaining in test [1] is 127% (inactive). In addition, the luciferase signal in test [13] is 76 AU (inactive).

As to `N[C@@H](Cc1c[nH]c2ccccc12)C(=O)O`, the remaining activity in test [2] is 91.3% (inactive).

In the case of `COc1ccc2c(c1OC)C(=O)O[C@@H]2[C@@H]1c2cc3c(cc2CCN1C)OCO3`, in [12], the parasite load remaining is 190% (inactive) and the viability turned out to be 68.5%. In addition, in test [1], the activity remaining is 113% (inactive).

Regarding `C[C@H]1O[C@@H](O[C@H]2[C@@H](O)C[C@H](O[C@H]3[C@@H](O)C[C@H](O[C@H]4CC[C@]5(C)C6CC[C@]7(C)[C@@H](C8=CC(=O)OC8)CC[C@]7(O)C6CC[C@@H]5C4)O[C@@H]3C)O[C@@H]2C)C[C@H](O)[C@@H]1O` (some centres undefined), the score in test [5] turned out to be 1.05. Moreover, in test [6], the rescue above control is -1.72. The cytochrome c release ratio in test [7] amounted to 1.31. Besides, the inhibition of aggregation in [8] was 76%. Moreover, the glutamate uptake change in test [9] was 5.63%. In test [11], this molecule showed an inclusion score of 2. In test [10], this molecule yielded an aggregation suppression score of 0.858. Besides, the activity remaining in test [1] was 121% (inactive).

As to `COc1ccc2c(c1)c(CC(=O)O)c(C)n2Cc1ccc(Cl)cc1`, in test [2], the remaining activity is 99.3% (inactive).

On to `OC(CN1CCN(c2cccc(Cl)c2)CC1)C(c1ccccc1)c1ccccc1` (centres undefined), for which the remaining activity in test [2] is 114% (inactive).

In the case of `CC(=O)S[C@@H]1CC2=CC(=O)CC[C@]2(C)[C@H]2CC[C@@]3(C)[C@@H](CC[C@@]34CCC(=O)O4)[C@H]12`, in test [2], the remaining activity was 108% (inactive).

Regarding `O=C(NC(=O)c1ccccc1Cl)Nc1ccc(OC(F)(F)F)cc1`, the activity remaining in [1] is 118% (inactive). Moreover, the luciferase signal in test [13] was 68 AU (inactive).

In the case of `CC(N)=O`, the remaining activity in [2] was 124% (inactive).

With `CC1(C)N([O-])[N+](=O)C1(C)Br` (centres undefined), in [1], the activity remaining is 96.6% (inactive). For the same molecule, in test [13], the luciferase signal is 44 AU (inactive).

Turning to `O=Nc1ccc2oc(=O)ccc2c1`, the remaining activity in test [2] is 103% (inactive).

For the molecule `COc1ccc2c(c1)CC[C@@H]1[C@@H]2CC[C@]2(C)[C@@H](NCCCCCCN3C(=O)C=CC3=O)CC[C@@H]12`, in test [2], the remaining activity was 111% (inactive).

Turning to `O=C(O)P(=O)(O)O`, in test [17], the fluorescence slope change was 95.2% (active). Also, the activity remaining in test [1] is 112% (inactive).

Regarding `c1cc2c(cc1[C@H]1OC[C@H]3[C@@H]1CO[C@H]3c1ccc3c(c1)OCO3)OCO2`, the activity remaining in test [1] was 120% (inactive). In addition, in [13], the luciferase signal is 52 AU (inactive).

Regarding `CNC(Cc1c[nH]c2ccccc12)C(=O)O` (centres undefined), in [12], the parasite load remaining is 105% (inactive) and the viability is 73.8%. Moreover, the activity remaining in [1] was 108% (inactive). For the same molecule, the luciferase signal in test [13] is 36 AU (inactive).

As to `CNC(C)[C@@H]1CC[C@@H](N)[C@@H](OC2[C@@H](N)C[C@@H](N)[C@H](OC3OC[C@](C)(O)[C@H](NC)[C@H]3O)[C@H]2O)O1` (some centres undefined), the parasite load remaining in [12] was 99.6% (inactive) and 66.4% (inactive). In addition, the viability in test [12] is 74.9% and 95.7%. The activity remaining in test [1] is 116% (inactive). For the same molecule, the fold change in test [14] (stronger effect = lower value) was 0.833 (inactive); in test [14] (measured here: relative caspase fold change +Dox/-Dox) it was 0.842. In addition, the cell count came out at 10800 in test [14] (measured here: total cells with miR-34 induction, stronger effect = lower value) and 13000 in test [14] (measured here: total cells without miR-34 induction).
